# Measured values as given in the supplement of paper PMC12282887.
# ± gives the standard deviation of the averaged measurements.
# Assays:
# Experiment in all cases: promoter activity interaction Z-score (Lux/OD deviation from empty-vector control); higher = stronger promoter induction by the compound
# [1] = system: E. coli BW25113 acrABp lux reporter
# Outline: (§1)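 Low-copy luxCDABE promoter reporters were carried by E. coli BW25113, either wild type or lacking one of three genes, grown in 40 µl LB Lennox in 384-well plates at 37°C. Each compound was run at four 1:2 dilutions in biological duplicates, with OD600 and luminescence read every 30 min for 12 h. Integration used 0–8 h for wild type and 1–9 h for deletion strains, and wells under 10% of the median growth value were removed. Luminescence normalised to growth was fitted against a control, and the Z-transformed residual is the score.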
# [2] = system: E. coli BW25113 micFp lux reporter
# Outline: as §1
# [3] = system: E. coli BW25113 ompFp lux reporter
# Outline: as §1
# [4] = system: E. coli BW25113 robp lux reporter
# Outline: as §1
# [5] = system: E. coli BW25113 soxSp lux reporter
# Outline: as §1
# [6] = system: E. coli BW25113 tolCp lux reporter
# Outline: as §1
# [7] = 2.4 µg/ml, genetic background: wild type
# [8] = 2.4 µg/ml, genetic background: ΔmarA
# [9] = 2.4 µg/ml, genetic background: Δrob
# [10] = 2.4 µg/ml, genetic background: ΔsoxS
# [11] = 4.8 µg/ml, genetic background: wild type
# [12] = 4.8 µg/ml, genetic background: ΔmarA
# [13] = 4.8 µg/ml, genetic background: Δrob
# [14] = 4.8 µg/ml, genetic background: ΔsoxS
# [15] = 9.5 µg/ml, genetic background: wild type
# [16] = 9.5 µg/ml, genetic background: ΔmarA
# [17] = 9.5 µg/ml, genetic background: Δrob
# [18] = 9.5 µg/ml, genetic background: ΔsoxS
# [19] = 19 µg/ml, genetic background: wild type
# [20] = 19 µg/ml, genetic background: ΔmarA
# [21] = 19 µg/ml, genetic background: Δrob
# [22] = 19 µg/ml, genetic background: ΔsoxS
smiles,measurement,setting,value
CO[C@@H]1[C@@H](OC(N)=O)[C@@H](O)[C@H](Oc2ccc3c(O)c(NC(=O)c4ccc(O)c(CC=C(C)C)c4)c(=O)oc3c2C)OC1(C)C [Novobiocin],promoter activity interaction Z-score,[1]; [7],0.244 ± 0.011
same,promoter activity interaction Z-score,[1]; [8],-0.347 ± 1.3
same,promoter activity interaction Z-score,[1]; [9],0.848 ± 0.4
same,promoter activity interaction Z-score,[1]; [10],0.546 ± 0.036
same,promoter activity interaction Z-score,[1]; [11],0.442 ± 0.43
same,promoter activity interaction Z-score,[1]; [12],0.136 ± 0.95
same,promoter activity interaction Z-score,[1]; [13],1.49 ± 0.32
same,promoter activity interaction Z-score,[1]; [14],0.39 ± 0.16
same,promoter activity interaction Z-score,[1]; [15],0.927 ± 0.17
same,promoter activity interaction Z-score,[1]; [16],-0.164 ± 0.91
same,promoter activity interaction Z-score,[1]; [17],1.06 ± 0.42
same,promoter activity interaction Z-score,[1]; [18],1.16 ± 0.38
same,promoter activity interaction Z-score,[1]; [19],2.99 ± 1.6
same,promoter activity interaction Z-score,[1]; [20],0.0115
same,promoter activity interaction Z-score,[1]; [21],10.3 ± 1.3
same,promoter activity interaction Z-score,[1]; [22],4.62 ± 1.6
same,promoter activity interaction Z-score,[2]; [7],-0.408 ± 0.09
same,promoter activity interaction Z-score,[2]; [8],0.0296 ± 0.17
same,promoter activity interaction Z-score,[2]; [9],0.145 ± 0.073
same,promoter activity interaction Z-score,[2]; [10],-0.147 ± 0.056
same,promoter activity interaction Z-score,[2]; [11],0.134 ± 0.14
same,promoter activity interaction Z-score,[2]; [12],0.213 ± 0.017
same,promoter activity interaction Z-score,[2]; [13],0.0635 ± 0.05
same,promoter activity interaction Z-score,[2]; [14],-0.119 ± 0.12
same,promoter activity interaction Z-score,[2]; [15],0.284 ± 0.49
same,promoter activity interaction Z-score,[2]; [16],0.421 ± 0.17
same,promoter activity interaction Z-score,[2]; [17],0.245 ± 0.24
same,promoter activity interaction Z-score,[2]; [18],0.14 ± 0.16
same,promoter activity interaction Z-score,[2]; [19],1.5406 ± 0.00073
same,promoter activity interaction Z-score,[2]; [20],0.113 ± 0.18
same,promoter activity interaction Z-score,[2]; [21],-0.174 ± 0.2
same,promoter activity interaction Z-score,[2]; [22],1.4 ± 0.62
same,promoter activity interaction Z-score,[3]; [7],0.0673 ± 0.21
same,promoter activity interaction Z-score,[3]; [8],-0.291 ± 0.042
same,promoter activity interaction Z-score,[3]; [9],0.21 ± 0.083
same,promoter activity interaction Z-score,[3]; [10],-0.226 ± 0.19
same,promoter activity interaction Z-score,[3]; [11],0.318 ± 0.29
same,promoter activity interaction Z-score,[3]; [12],-0.339 ± 0.52
same,promoter activity interaction Z-score,[3]; [13],0.165 ± 0.0019
same,promoter activity interaction Z-score,[3]; [14],0.0876 ± 0.53
same,promoter activity interaction Z-score,[3]; [15],-0.446 ± 0.54
same,promoter activity interaction Z-score,[3]; [16],-1.53 ± 0.12
same,promoter activity interaction Z-score,[3]; [17],-1.13 ± 0.89
same,promoter activity interaction Z-score,[3]; [18],-0.424 ± 0.61
same,promoter activity interaction Z-score,[3]; [19],-1.63 ± 0.2
same,promoter activity interaction Z-score,[3]; [20],-1.87 ± 0.17
same,promoter activity interaction Z-score,[3]; [21],-2.05 ± 0.56
same,promoter activity interaction Z-score,[3]; [22],-1.87 ± 0.47
same,promoter activity interaction Z-score,[4]; [7],0.51 ± 0.35
same,promoter activity interaction Z-score,[4]; [8],0.679 ± 0.23
same,promoter activity interaction Z-score,[4]; [9],1.25 ± 0.25
same,promoter activity interaction Z-score,[4]; [10],0.985 ± 1.4
same,promoter activity interaction Z-score,[4]; [11],1.19 ± 0.16
same,promoter activity interaction Z-score,[4]; [12],1.57 ± 0.17
same,promoter activity interaction Z-score,[4]; [13],1.21 ± 0.23
same,promoter activity interaction Z-score,[4]; [14],1.76 ± 1.1
same,promoter activity interaction Z-score,[4]; [15],0.92 ± 0.12
same,promoter activity interaction Z-score,[4]; [16],1.41 ± 0.34
same,promoter activity interaction Z-score,[4]; [17],1.08 ± 0.13
same,promoter activity interaction Z-score,[4]; [18],1.88 ± 0.47
same,promoter activity interaction Z-score,[4]; [19],2.49 ± 0.18
same,promoter activity interaction Z-score,[4]; [20],2.71 ± 1.5
same,promoter activity interaction Z-score,[4]; [21],2.7 ± 1.2
same,promoter activity interaction Z-score,[4]; [22],2.56 ± 1.5
same,promoter activity interaction Z-score,[5]; [7],-0.136 ± 0.025
same,promoter activity interaction Z-score,[5]; [8],-0.0396 ± 0.014
same,promoter activity interaction Z-score,[5]; [9],0.132 ± 0.012
same,promoter activity interaction Z-score,[5]; [10],-0.0347 ± 0.41
same,promoter activity interaction Z-score,[5]; [11],0.0479 ± 0.082
same,promoter activity interaction Z-score,[5]; [12],-0.0499 ± 0.0013
same,promoter activity interaction Z-score,[5]; [13],0.0442 ± 0.016
same,promoter activity interaction Z-score,[5]; [14],0.0803 ± 0.2
same,promoter activity interaction Z-score,[5]; [15],-0.193 ± 0.16
same,promoter activity interaction Z-score,[5]; [16],-0.125 ± 0.18
same,promoter activity interaction Z-score,[5]; [17],0.00176 ± 0.065
same,promoter activity interaction Z-score,[5]; [18],0.0899 ± 0.22
same,promoter activity interaction Z-score,[5]; [19],-0.00867 ± 0.13
same,promoter activity interaction Z-score,[5]; [20],-0.000878 ± 0.32
same,promoter activity interaction Z-score,[5]; [21],-0.0162 ± 0.056
same,promoter activity interaction Z-score,[5]; [22],0.304 ± 0.35
same,promoter activity interaction Z-score,[6]; [7],0.183 ± 0.43
same,promoter activity interaction Z-score,[6]; [8],0.192 ± 0.74
same,promoter activity interaction Z-score,[6]; [9],0.95 ± 0.16
same,promoter activity interaction Z-score,[6]; [10],-0.793 ± 0.74
same,promoter activity interaction Z-score,[6]; [11],0.878 ± 0.85
same,promoter activity interaction Z-score,[6]; [12],1.47 ± 0.72
same,promoter activity interaction Z-score,[6]; [13],0.512 ± 0.0012
same,promoter activity interaction Z-score,[6]; [14],0.453 ± 0.65
same,promoter activity interaction Z-score,[6]; [15],0.713 ± 0.2
same,promoter activity interaction Z-score,[6]; [16],1.93 ± 0.4
same,promoter activity interaction Z-score,[6]; [17],1.26 ± 0.14
same,promoter activity interaction Z-score,[6]; [18],0.497 ± 0.4
same,promoter activity interaction Z-score,[6]; [19],1.73 ± 1.4
same,promoter activity interaction Z-score,[6]; [20],0.8 ± 2.4
same,promoter activity interaction Z-score,[6]; [21],2.44 ± 0.49
same,promoter activity interaction Z-score,[6]; [22],2 ± 0.17
